Source: PubChem (several laboratories)
Hits are enriched below; roughly 1.2% of the tested compounds scored in any of these assays.
GPR7 antagonist – antagonists of human GPR7 (neuropeptides B/W receptor 1). P48145. GPR7-expressing cells, fluorescence antagonist assay. inhibition, % at 4.4 µM. 290,000 compounds, 1.1% hits. AID 1861; in the data active = inhibition above about 16%, passing the limit was not always enough;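 note: cells stimulated with the agonist NPW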
GASC-1 inh – human JMJD2C demethylase inhibition | Q9H3R0 | GST-JMJD2C(1-420) H3K9me3 demethylation, DELFIA europium | inhibition, % at 2.35 µM | 330,000 compounds, 0.069% hits;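 active = more than half of a compound's replicate wells show inhibition beyond 50%, single wells judged on their own value; inconclusive = some, but no more than half, of replicates pass 50% inhibition; inactive = no replicate passes 50% inhibition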;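 note: signal counts dimethyl H3K9 product captured on neutravidin plate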
Target sequence (Q9H3R0 1-420 limits assumed): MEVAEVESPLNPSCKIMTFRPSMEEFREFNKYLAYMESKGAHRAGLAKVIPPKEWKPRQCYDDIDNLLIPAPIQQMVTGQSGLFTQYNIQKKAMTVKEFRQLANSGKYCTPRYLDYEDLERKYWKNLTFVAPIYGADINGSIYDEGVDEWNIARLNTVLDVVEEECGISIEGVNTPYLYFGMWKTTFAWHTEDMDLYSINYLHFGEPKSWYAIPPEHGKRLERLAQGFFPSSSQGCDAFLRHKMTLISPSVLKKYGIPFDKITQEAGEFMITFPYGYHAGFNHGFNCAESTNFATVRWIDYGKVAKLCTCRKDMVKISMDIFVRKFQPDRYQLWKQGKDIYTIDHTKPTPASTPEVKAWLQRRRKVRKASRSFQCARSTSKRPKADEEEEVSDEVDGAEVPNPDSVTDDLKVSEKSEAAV
VLA-4 inh – inhibition in a human VLA-4 binding assay; 330,000 compounds, 0.2% hits; VLA-4 expressing cells, ligand binding flow cytometry; AID 2557; inhibition, % (about 7 µM as worked out from the volumes in the protocol); in the data active = inhibition above about 50%
pCIP destab – compounds decreasing mouse p/CIP protein stability; F442A p/CIP-EGFP cells, EGFP fluorescence, 16 h; decrease of EGFP signal, % at 10 µM; Q05BA5; 290,000 compounds, 0.01% hits;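 active = EGFP signal decrease of at least 30% at 10 µM or well 3 SD below plate mean, unless failing retest; inactive = the rest, including hits failing retest or dose response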
Numbers stand for hits; . = inactive; ? = inconclusive; / = no result given.

SMILES	GPR7 antagonist	GASC-1 inh	VLA-4 inh	pCIP destab
CCCc1ccc(-c2cc(C(=O)Nc3ccc([N+](=O)[O-])cn3)c3ccccc3n2)cc1	.	.	.	.
CCOC(=O)c1cnc(-n2[nH]c(C)c(Cc3ccccc3)c2=O)[nH]c1=O	17	.	.	.
COc1ccc(NC(=O)c2cc3c(=O)n4ccccc4nc3n2C)cc1OC	.	.	.	.
O=C(CC1NCCc2ccccc21)Nc1ccc(Oc2ccccc2)cc1 (stereo not drawn)	21	.	.	.
CCOC(=O)C1(CC2CCCCO2)CCN(Cc2nccn2-c2cccc(C)c2)CC1 (stereo not drawn)	19	.	.	.
CS(=O)(=O)N1N=C(c2ccco2)CC1c1ccc(Cl)cc1Cl (stereo not drawn)	.	.	.	.
O=C(NCc1cccs1)c1cccnc1C(=O)O	.	59	.	.
Cn1c(=O)c(-c2ccccc2)nn2c3ccccc3nc12	.	52	.	.
Cc1ccc2c(c1)/C(=C/c1ccccc1)C(=O)N2	.	.	.	.
Cc1nn(-c2ccccc2)nc1CNC(=O)C1CCC1	.	.	.	.
CCOc1ccc(OCCSc2nnnn2-c2ccccc2)cc1	.	.	.	.
CCOc1ccccc1NC(=O)Cn1c(=O)oc2ccccc21	.	.	.	.
O=c1cc(-c2ccc(O)c(O)c2)oc2c(C3O[C@H](CO)[C@@H](O)[C@H](O)[C@H]3O)c(O)cc(O)c12 (stereo partly drawn)	.	64	.	.
Cn1nc(-c2ccccc2)c2ncc(C(F)(F)F)cc21	.	.	.	.
O=C(CNC1CCCCCC1)Nc1ccc(N2CCCC2)cc1	.	.	.	.
CCOCCCNC(=O)/C=C1\Sc2ccccc2N(Cc2ccccc2F)C1=O	19	.	.	.
N#CC(C#N)=C1C=CC=CN1/C(=C\c1ccco1)C(=O)c1ccccc1	39	.	.	.
Cc1ccc([N+](=O)[O-])cc1NC(=O)CN(C1CCCCC1)S(=O)(=O)c1ccc(Cl)cc1	.	.	/	.
CCc1ccc(-c2csc(NC(=O)COC(=O)CCc3nc4ccccc4s3)n2)cc1	.	.	.	.
Cc1ccccc1C(=O)Nc1c(C(=O)N(CCN(C)C)Cc2ccco2)oc2ccccc12	.	.	.	.
COc1ccc(-c2nc[nH]c2[N+](=O)[O-])cc1	.	.	.	.
COc1ccccc1C1(CCNC(C)c2cccs2)CCOC(C(C)C)C1 (stereo not drawn)	20	.	.	.
COc1cc(C2CC(=O)c3c([nH]c(C(=O)OCCOC(C)C)c3C)C2)cc(OC)c1OC (stereo not drawn)	18	.	.	.
CC(C)C(NC(=O)c1ccc(C(C)(C)C)cc1)C(=O)NCCc1ccccn1 (stereo not drawn)	.	.	.	.
COC(=O)CSc1nc(N)c(C#N)c(-c2ccc(O)cc2)c1C#N	.	.	.	.
SMILES	GPR7 antagonist	GASC-1 inh	VLA-4 inh	pCIP destab
CC(C)(C)c1nc(NC(=O)Nc2ccccc2)sc1Br	32	.	.	.
COc1cc(CNCC(C)C)cc(Br)c1OCC(=O)Nc1ccccc1	18	.	.	.
CCn1ncc(C2=NOC(C(=O)Nc3cccc(O)c3)C2)c1C (stereo not drawn)	.	.	.	.
N/C(Cc1ccc(Cl)c(Cl)c1)=N\OC(=O)c1cccs1	20	.	.	.
CC1CCCC(NCC(O)COC(c2ccc(F)cc2)c2ccc(F)cc2)C1C (stereo not drawn)	56	.	.	.
COc1cc(OC)cc(C(=O)Nc2ccc(NC(=O)c3ccco3)c(Cl)c2)c1	25	.	.	.
COc1ccc(OC)c(CCNC(=O)Cn2sc3nc(C)cc(C)c3c2=O)c1	16	.	.	.
C[C@]12CCC3c4ccc(OCC(=O)O)cc4CCC3C1CCC2=O (stereo partly drawn)	22	.	.	.
CC1CCC(NC(=O)C2c3ccccc3C(=O)N2Cc2cccs2)CC1 (stereo not drawn)	.	.	.	.
COc1ccc(CC(=O)N2CCN(c3ccccc3F)CC2)cc1OC	.	.	.	.
CCC1(C)OC(=O)N2CCc3c(C)[nH]c4c(C)ccc(c34)C21C (stereo not drawn)	18	.	.	.
O=C(CN1CCCCC1)NC(=O)NCc1ccccc1	.	.	.	.
Cc1ccc(-n2c(-c3ccccc3)c[n+]3c2CCc2ccccc2-3)c(C)c1	64	/	.	.
COc1ccc(NS(=O)(=O)N2CCOCC2)cc1	.	.	.	.
C[C@]12CC[C@@H]3c4ccc(OS(=O)(=O)O)cc4CC[C@H]3[C@@H]1CCC2=O	.	.	.	.
CCCOCCOC(=O)c1[nH]c2c(c1C)C(=O)CC(c1cc(OC)ccc1OC)C2 (stereo not drawn)	20	.	.	.
Cc1cccc(N(CC(=O)NCCc2ccccc2)C(=O)CCC(=O)Nc2ccccn2)c1C	.	.	.	.
O=C(O)CCCC[C@@H]1SC[C@@H]2NC(=O)N[C@@H]21	/	96	.	/
NS(=O)(=O)c1ccc(CCNCc2ccccc2OCc2ccc(Cl)cc2)cc1	.	.	.	.
Cc1cc(C)n(C(N)=NC(=O)c2ccc([N+](=O)[O-])cc2)n1	.	.	.	42
CC(C)Cn1c(N)cc(=O)n(C)c1=O	.	.	61	.
Cc1nn2c3ccccc3nc2n(Cc2ccccc2)c1=O	.	/	/	/
COc1ccccc1CNC(=O)COC(=O)c1n[nH]c2ccccc12	.	.	.	.
COc1ccc2[nH]c3c(NCCC4=CCCCC4)ncnc3c2c1	23	.	/	.
Nc1nonc1C(=O)NCCNCc1cc(Br)ccc1OCc1ccccc1F	77	.	.	.
SMILES	GPR7 antagonist	GASC-1 inh	VLA-4 inh	pCIP destab
C=C(C)n1c(=O)[nH]c2ccccc21	.	.	.	.
Cc1cc2ncn(-c3nnnn3-c3ccccc3)c2cc1C	19	.	.	.
COc1ccc(C(=O)/C(=C\c2ccco2)N2C=CC=CC2=C(C#N)C#N)cc1	47	.	.	.
Cc1cc(OCC(=O)N2CCc3ccccc3C2)c(C)cc1Br	.	.	.	.
COCCNC(=O)CN(c1cc(C(F)(F)F)ccc1Cl)S(C)(=O)=O	19	.	.	.
COc1ccc(N(C)S(=O)(=O)c2cccc(C(=O)NC3CCCCCC3)c2)cc1	43	.	.	.
COc1cccc2c1Oc1ncccc1N(C(=O)CCC(=O)NCc1ccccc1)C2	.	.	.	.
CCn1c(-c2ccc(N)cc2)nc2ccccc21	.	.	.	.
CCOc1ccc(CC(C(N)=O)C(N)=O)cc1CN(C)C	.	.	.	.
CCOc1ccc(C(CC(=O)O)NC(=O)C2c3ccccc3Oc3ccccc32)cc1 (stereo not drawn)	.	.	.	.
O=C(NCc1ccc(F)cc1)c1cccnc1C(=O)O	.	.	.	.
